NPC1 promoter act: NPC1 promoter activation; Huh7 NPC1 promoter luciferase reporter, 24 h; AID 485313; actives 2.4% (n = 320,000); Potency, µM (highest dose often 9.22 µM), without a hit: top-dose activation, usual class: activators; also: % of control where 0% means no effect; nearly all actives have a fitted effect of over 60% in size
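NPC1 promoter–luciferase Huh7 cells; 24 h compound; luminescence.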
FLuc modulator: counter-screen for miR-21 project: firefly luciferase inhibitors or activators | purified FLuc, Km substrates, luminescence inhibition | P08659 | Potency, µM (highest dose often 57.5 µM), without a hit: at the highest dose activity change, negative = inhibition, actives largely listed as inhibitors | actives 6.9% (n = 360,000);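 also: plate controls were vehicle for no effect and reference inhibitor for full effect; nearly all actives have a fitted effect of over 55% in size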
Target sequence (P08659 whole entry, looked up): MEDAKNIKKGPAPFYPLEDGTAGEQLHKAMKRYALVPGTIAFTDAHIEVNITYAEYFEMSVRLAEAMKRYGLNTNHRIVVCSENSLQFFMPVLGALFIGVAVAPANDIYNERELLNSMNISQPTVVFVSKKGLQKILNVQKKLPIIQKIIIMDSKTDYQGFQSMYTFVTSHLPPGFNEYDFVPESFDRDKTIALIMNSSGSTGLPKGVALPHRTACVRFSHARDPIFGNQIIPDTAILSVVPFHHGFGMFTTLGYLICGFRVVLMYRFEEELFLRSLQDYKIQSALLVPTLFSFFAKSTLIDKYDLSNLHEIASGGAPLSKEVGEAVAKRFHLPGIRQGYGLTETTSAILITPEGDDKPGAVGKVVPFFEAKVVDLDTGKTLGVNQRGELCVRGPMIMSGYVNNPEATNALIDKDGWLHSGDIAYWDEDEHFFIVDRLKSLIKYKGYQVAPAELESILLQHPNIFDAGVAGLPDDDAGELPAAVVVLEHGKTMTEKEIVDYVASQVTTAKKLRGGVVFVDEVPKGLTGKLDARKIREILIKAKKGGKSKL
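Purified P. pyralis luciferase (10nM final) with 10uM D-luciferin and 10uM ATP (Km levels) in 50mM Tris acetate pH 7.5, 10mM Mg acetate, 0.01% Tween-20, 0.05% BSA; qHTS 6-point titration, ~60 µM downward; luminescence read.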
SMN2 splice up: SMN2 splice variant enhancement. HEK293 SMN2-luciferase splicing reporter, luminescence, 30-36 h. Potency, µM (series often up to 46.1 µM), for inactives: at the highest dose activity change, positive = activation, most hits filed as activators. actives 2.8% (n = 210,000). AID 1458; also: % of control where 0% means no effect; nearly all actives have a fitted effect of over 55% in size
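qHTS luciferase splicing reporter: luminescence rises when SMN2 exon 7 is included in transfected HEK293 cells. Compound exposure lasted 30-36 h at 37C, with 4.5 mM final sodium butyrate as control, followed by a ONE-Glo read.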
ELG1 genotoxic: genotoxicity induction in ELG1-luciferase HEK293T cells | HEK293T ELG1-luciferase reporter, luminescence, 16 h | Potency, µM (doses to about 46 µM), inactives show at the highest dose activity change, positive = activation, usual class: activators | actives 1.3% (n = 330,000); also: % of control where 0% means no effect; nearly all actives have a fitted effect of over 60% in size
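DMSO vehicle served as control against compound-treated ELG1-luciferase HEK293T cells; exposure lasted 16 hr at 37 °C and 5% CO2, followed by ONE-Glo luminescence detection after 30 min.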
Luc counter: counter-screen: inhibitors of Kinase-Glo firefly luciferase. Potency, µM (top dose mostly 38.3 µM), without a hit: top-dose activity change, negative = inhibition, most hits filed as inhibitors. AID 1379. actives 0.28% (n = 200,000). Kinase-Glo luciferase, ATP luminescence, 8 min; also: % is scaled to controls: 0 for no effect and ±100 for the full control effect; nearly all actives have a fitted effect of over 60% in size
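Luminescence was the read-out, taken after 8-minute incubation at ambient temperature. Luciferase turned over luciferin with 10 uM ATP in imidazole pH 7.2 buffer containing KCl, MgCl2, Tween 20 and BSA.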
Rab9 prom act: activates the Rab9 promoter. Huh7 Rab9 promoter-luciferase reporter, luminescence, 24 h. Potency, µM (titrated, usually from 9.22 µM), inactives show at the top dose activation, negative = inhibition, hits mostly activators. actives 2.8% (n = 320,000); also: % of control where 0% means no effect; nearly all actives have a fitted effect of over 60% in size
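Stable Rab9-luc Huh7, 1500 cells/well, 2 h settle; cmpd in DMSO, 24 h, 37 °C/5% CO2; luciferase reagent 10 min RT; luminescence.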
Starred values were filed as active, the others as inactive; ? = inconclusive; . = no result given; [ ] = remark or other dose. Only some compounds are listed: those with a hit (about 7.5% of all), similar ones and a draw of the others. Calls follow the shape of the dose curve; as a rule, active = well fitted curve in the direction sought with a large enough effect; inconclusive = small, poorly fitted or top-dose-only effect, or another doubt; inactive = no such curve, though single readings can be large; an effect the other way counts as inactive or inconclusive. Potency is read from the fitted curve at half-maximal effect.

SMILES	NPC1 promoter act	FLuc modulator	SMN2 splice up	ELG1 genotoxic	Luc counter	Rab9 prom act
O=C1O/C(=C/c2ccccc2)c2ccccc21	-3%	12µM*	9%	-2%	-6%	3%
Cc1cc(SCC(=O)Nc2nsc(-c3ccc(C(C)(C)C)cc3)n2)nc2ccccc12	.	.	14µM*	.	.	.
N=C1C(c2nc3ccccc3[nH]2)=C(O)CN1c1ccccc1	23%	8.5µM*	19%	21µM*	4%	?
O=C(Nc1nc(-c2cc3ccccc3oc2=O)cs1)c1ccc(Br)o1	10%	6%	28%	4%	-10%	4%
Cc1ccc(-n2cnc3cc(NCc4cccs4)ccc32)cc1	?	11µM*	-22%	9.2µM*	-2%	?
Cc1nn(CCCC(=O)NCc2ccccc2)c(=O)c2cc3sccc3n12	.	-9%	-3%	.	.	.
CC(Oc1ccc2c(c1)oc(=O)c1ccccc12)C(=O)NC(Cc1c[nH]c2ccc(O)cc12)C(=O)O (stereo not drawn)	1%	27µM*	.	5%	.	0%
CCC(=O)Nc1ccc(NC(=O)c2cc3ccccc3o2)c(OC)c1	2.5µM*	?	.	?	.	4µM*
COc1ccccc1CNC(=O)CSC1=Nc2ccccc2N=C(c2ccc(F)cc2)C1	.	-19%	.	.	.	.
Cc1ccc(-c2nnc(Nc3ccc(Br)cc3)c3ccccc23)cc1S(=O)(=O)NCC1CCCO1 (stereo not drawn)	.	?	5%	.	.	.
Cc1nc2ccn(Cc3cccs3)c(=O)c2cc1C(=O)Nc1ccccc1	.	-3%	.	.	.	.
O=c1c2ccccc2sn1-c1cc(S(=O)(=O)N2CCOCC2)ccc1N1CCOCC1	1%	4.8µM*	4%	-3%	-12%	11%
O=C(Nc1ccc2nc(-c3ccco3)[nH]c2c1)c1ccco1	?	7.6µM*	24%	16µM*	-16%	?
COc1ccc(CCNC(=O)c2csc3c2CCCCC3)c(OC)c1	.	-6%	?	.	.	.
CCCCNC(=O)CCn1c(=O)c2ccccc2n(Cc2cccc(Cl)c2)c1=O	.	0%	5%	.	.	.
Clc1ccc(N=c2ssnc2Cl)cc1	3%	?	-34%	-6%	-2%	1%
Cc1cc(C)c(Cn2c3ccccc3c3cnn(CC(=O)NCCCc4ccccc4)c(=O)c32)c(C)c1	.	4%	-2%	.	.	.
Cc1nc2ccc(-c3ccccc3)cc2o1	14%	17µM*	-6%	8%	-5%	15%
CCc1ccc(Nc2nnc(SCC(=O)Nc3ccc(C(=O)O)cc3)s2)cc1	18%	0.54µM*	.	6%	.	18%
COc1cccc([C@@H]2Oc3ccc(OC)cc3C(=O)[C@H]2O)c1	?	-23%	5µM*	7.3µM*	3%	?
CCOc1ccc(NC(=O)c2c(C)oc3nc(C)nc(N4CCOCC4)c23)cc1	.	5%	.	.	.	.
CC(=O)c1ccc(N2CCN(S(=O)(=O)c3ccc4c(c3)CC(C)N4C(=O)C3CCC3)CC2)cc1 (stereo not drawn)	.	6%	.	.	.	.
C/C(=N\NC(=O)c1cc2ccccc2cc1O)c1ccc2c(c1)OCO2	21%	9.5µM*	15%	10%	-9%	25%
CC(C)OC(=O)CN1C(=O)S/C(=C/c2ccc(N3CCCCC3)o2)C1=O	1%	21µM*	-10%	28%	-6%	-3%
COc1ccc(/C=C/C(=O)Nc2cccnc2Cl)cc1	2µM*	5.4µM*	.	9.2µM*	.	2.5µM*
SMILES	NPC1 promoter act	FLuc modulator	SMN2 splice up	ELG1 genotoxic	Luc counter	Rab9 prom act
COc1ccc(OCCCSc2ncccn2)cc1	?	13µM*	25µM*	10µM*	-1%	?
O=C(Nc1ccc(F)cc1)Nc1nnc(-c2ccco2)s1	?	-19%	19%	20%	-2%	2.8µM*
Cc1cccc(NC(=O)CCCc2ccccc2)c1	?	17µM*	.	?	.	?
CCc1nc(-c2ccc(C)nc2OC)no1	2%	3%[2.3 µM]	-4%	1%	-2%	-1%
O=C(OCC(=O)c1c[nH]c2ccccc12)c1ccc(Br)o1	4%	17µM*	.	6%	-5%	11%
O=C(OCc1nnc(-c2ccccc2)o1)c1cccnc1Cl	-3%	?	5%	10%	0%	11%
CCc1ccc(NC(=O)C(Cc2ccccc2)NS(=O)(=O)c2ccc3c(c2)CCN3C(C)=O)cc1 (stereo not drawn)	.	0%	-17%	.	.	.
Cc1nc(/N=C(\N)NC(=O)c2ccccc2)nc2ccccc12	23%	?	18µM*	5%	4%	?
CCOc1ccc(C(=S)NC2CCCCC2)cc1OCC	1%	?	.	-1%	.	2%
O=C(NNC(=S)Nc1ccccc1)NNC(=S)Nc1ccccc1	-14%	6%	3%	-5%	-3%	1%
COc1ccc(NC(=O)C2CCCN(S(=O)(=O)c3ccc4c(c3)CCCC(=O)N4)C2)c(OC)c1 (stereo not drawn)	.	-3%	.	.	.	.
O=C(Nc1ccc(-c2noc(COc3ccccc3Cl)n2)cc1)c1ccco1	3.2µM*	11µM*	11µM*	?	-26%	?
CSc1ncccc1C(=O)OCc1ccccc1F	?	15µM*	28%	16%	-10%	28%
O=C(COC(=O)c1ccco1)c1ccc2ccccc2c1	-2%	2.4µM*	-15%	10%	-2%	9%
Cc1nn(C)c(Cl)c1/C=N/OC(=O)c1ccc(F)cc1	-2%	17µM*	9%	0%	-1%	1%
C=CCn1c(N)c(C(=O)NCCC2=CCCCC2)sc1=S	24%	?	13µM*	?	4%	19%
Cc1cc(C)c(C(=O)CSc2nnc(C)s2)c(C)c1	-4%	-1%	-14%	-5%	1%	0%[1.84 µM]
CC(C)Oc1ccc(C(=O)NC(Cc2c[nH]c3ccccc23)C(=O)NN)cc1 (stereo not drawn)	-3%	12µM*	.	2%	.	3%
COc1ccc(NC(=O)CSc2nnc(-c3ccc(C)cc3)o2)cc1	.	0%	.	.	.	.
Clc1ccc(-c2cnc(Oc3ccccc3)nc2)cc1	0.79µM*	2.7µM*	14µM*	?	-2%	2.8µM*
O=C(NC1CC(=O)N(c2ccc(F)cc2)C1)c1ccc(S(=O)(=O)N2CCCCC2)cc1 (stereo not drawn)	.	0%	.	.	.	.
COc1cccc(NC(=O)c2cc(-c3ccc(C)o3)nc3ccccc23)c1	18%	?	.	2%	.	22%
CCOc1ccc(/C=N/NC(=O)c2csc(C)c2C)c(OCC)c1	-2%	-17%	-14%	1%	-1%	0%
O=C(Nc1ccccc1-c1nc2ccccc2s1)c1cccnc1	-3%	4%	2%	-2%	5%	-8%
O=C(CSc1ccsc1[N+](=O)[O-])NCCc1ccc(Cl)cc1	2%	-1%	-13%	0%	2%	-8%
CC(C)c1cnc2c(c1SCC(=O)N1CCCCC1)c(=O)n(C)c(=O)n2C	.	-1%	.	.	.	.
